In the supplement of paper PMC10849652:
About 8,800 targets were measured; listed, in parts, are those with a hit and a random draw of the rest. About 0.5% of all pairs of compound and target were hits.

Key:
Test in all cases: log2 fold change, soluble protein after heating vs DMSO (PISA); higher = thermal stabilisation; K562 lysate, 10 uM; active = over 0.2 and 3.5 SD of the protein, either way, in both replicates (recomputed)
[1] = compound: C1=CC=C(C=C1)[C@H](COC2=CC3=C(C=C2)NC(=O)N3)NC(=O)C4=CC=CN(C4=O)CC5=CC(=C(C=C5)F)F
In short: (§1)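 Quantification was by TMTpro 16plex LC-MS/MS with equalised channel sums, applied to the supernatant after 21,000xg for 90 min. Samples were crude K562 extract at 1 mg/mL protein in PBS pH 7.4 with 1 mM MgCl2, treated with 10 μM compound for 30 min, heated for 3 min across 48°C-58°C, pooled and brought to 0.5% NP-40 at 4°C. Values are log-two fold changes in thermal stability relative to solvent controls, from duplicates.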

[2] = compound: CC1=C(SC2=C1C(=N[C@H](C3=NN=C(N32)C)CC(=O)N)C4=CC=C(C=C4)Cl)C
In short: as §1

[3] = compound: CC1=C2C(=CC=C1)N=C(N(C2=O)C3=CC=CC=C3C)CN4C=NC5=C(N=CN=C54)N
In short: as §1

[4] = compound: Cc1sc2c(c1C)C(c1ccc(Cl)cc1)=N[C@@H](CC(=O)OC(C)(C)C)c1nnc(C)n1-2
In short: as §1

[5] = compound: c1ccc([C@@H]2C[C@H]2NC2CCNCC2)cc1
In short: as §1

Measured: log2 fold change

SLC16A1 (UniProt P53985)
UniProt P53985, sequence (P53985 whole entry, looked up): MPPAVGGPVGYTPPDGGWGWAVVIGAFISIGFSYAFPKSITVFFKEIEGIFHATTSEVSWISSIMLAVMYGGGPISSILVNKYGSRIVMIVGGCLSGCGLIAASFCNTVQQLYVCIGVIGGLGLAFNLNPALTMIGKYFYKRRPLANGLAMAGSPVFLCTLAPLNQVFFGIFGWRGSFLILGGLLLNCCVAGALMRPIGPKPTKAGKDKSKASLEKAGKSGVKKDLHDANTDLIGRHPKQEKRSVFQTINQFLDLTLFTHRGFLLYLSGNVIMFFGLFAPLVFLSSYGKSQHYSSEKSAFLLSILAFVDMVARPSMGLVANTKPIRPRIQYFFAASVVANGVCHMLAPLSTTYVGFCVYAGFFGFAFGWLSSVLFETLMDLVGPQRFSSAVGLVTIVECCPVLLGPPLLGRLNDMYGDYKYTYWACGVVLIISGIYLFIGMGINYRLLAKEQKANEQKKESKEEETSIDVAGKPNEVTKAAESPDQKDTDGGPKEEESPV
inactive: [1] -0.015 | [2] 0.002 | [3] 0.042 | [4] 0.077 | [5] -0.245

TARBP1 (UniProt Q13395)
UniProt Q13395, sequence (Q13395 whole entry, looked up): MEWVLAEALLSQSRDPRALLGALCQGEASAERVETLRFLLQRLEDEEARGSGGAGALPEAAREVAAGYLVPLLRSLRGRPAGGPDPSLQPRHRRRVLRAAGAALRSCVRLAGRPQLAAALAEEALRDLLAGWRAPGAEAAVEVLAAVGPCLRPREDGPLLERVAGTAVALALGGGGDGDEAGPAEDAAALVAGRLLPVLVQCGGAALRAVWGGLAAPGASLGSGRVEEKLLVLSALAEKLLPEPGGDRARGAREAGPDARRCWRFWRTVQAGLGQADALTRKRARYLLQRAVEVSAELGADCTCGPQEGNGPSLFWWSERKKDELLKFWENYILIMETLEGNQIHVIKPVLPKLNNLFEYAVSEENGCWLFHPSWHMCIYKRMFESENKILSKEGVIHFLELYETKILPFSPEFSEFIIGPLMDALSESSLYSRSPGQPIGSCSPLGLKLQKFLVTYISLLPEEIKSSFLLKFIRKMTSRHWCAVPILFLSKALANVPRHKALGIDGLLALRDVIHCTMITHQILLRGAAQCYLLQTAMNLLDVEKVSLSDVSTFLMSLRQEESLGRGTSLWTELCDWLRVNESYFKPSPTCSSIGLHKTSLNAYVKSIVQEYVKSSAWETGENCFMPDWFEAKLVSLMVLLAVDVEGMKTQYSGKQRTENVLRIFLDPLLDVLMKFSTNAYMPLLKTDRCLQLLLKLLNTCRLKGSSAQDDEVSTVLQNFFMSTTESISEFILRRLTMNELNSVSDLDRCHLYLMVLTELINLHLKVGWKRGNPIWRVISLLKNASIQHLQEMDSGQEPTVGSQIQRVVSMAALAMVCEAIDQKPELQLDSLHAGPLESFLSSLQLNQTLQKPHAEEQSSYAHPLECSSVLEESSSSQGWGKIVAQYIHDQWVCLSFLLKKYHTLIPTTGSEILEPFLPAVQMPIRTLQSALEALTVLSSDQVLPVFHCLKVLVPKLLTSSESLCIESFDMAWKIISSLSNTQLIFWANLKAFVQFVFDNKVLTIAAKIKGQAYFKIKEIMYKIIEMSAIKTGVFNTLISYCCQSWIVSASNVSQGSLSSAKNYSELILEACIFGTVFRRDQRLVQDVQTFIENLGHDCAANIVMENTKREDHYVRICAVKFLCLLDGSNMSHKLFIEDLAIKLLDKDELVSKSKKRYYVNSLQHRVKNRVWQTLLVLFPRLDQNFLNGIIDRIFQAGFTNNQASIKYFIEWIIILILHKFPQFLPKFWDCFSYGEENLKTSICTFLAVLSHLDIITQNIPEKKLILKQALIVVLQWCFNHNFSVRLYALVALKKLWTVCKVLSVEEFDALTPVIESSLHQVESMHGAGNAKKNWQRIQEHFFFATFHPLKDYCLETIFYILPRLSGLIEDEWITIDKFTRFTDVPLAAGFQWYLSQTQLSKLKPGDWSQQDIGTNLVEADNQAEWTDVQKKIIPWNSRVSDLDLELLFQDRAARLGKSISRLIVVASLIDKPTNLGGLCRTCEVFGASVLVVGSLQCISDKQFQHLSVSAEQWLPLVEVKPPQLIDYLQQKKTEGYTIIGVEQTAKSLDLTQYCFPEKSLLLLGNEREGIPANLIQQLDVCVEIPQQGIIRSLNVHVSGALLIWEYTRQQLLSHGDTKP
inactive: [1] -0.108 | [2] -0.025 | [3] 0.112 | [4] 0.016 | [5] 0.053

STK25 (UniProt O00506)
UniProt O00506, sequence (O00506 whole entry, looked up): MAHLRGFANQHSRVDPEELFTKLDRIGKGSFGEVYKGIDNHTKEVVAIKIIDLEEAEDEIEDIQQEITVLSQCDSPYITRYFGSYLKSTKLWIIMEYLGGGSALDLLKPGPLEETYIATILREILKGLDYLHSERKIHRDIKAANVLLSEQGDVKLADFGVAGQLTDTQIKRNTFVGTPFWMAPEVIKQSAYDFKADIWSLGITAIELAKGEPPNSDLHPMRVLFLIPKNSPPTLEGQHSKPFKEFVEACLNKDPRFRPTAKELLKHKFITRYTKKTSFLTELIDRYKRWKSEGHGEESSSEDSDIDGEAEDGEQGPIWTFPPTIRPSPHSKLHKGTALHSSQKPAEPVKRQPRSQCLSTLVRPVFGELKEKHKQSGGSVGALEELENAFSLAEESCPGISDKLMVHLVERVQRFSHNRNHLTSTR
inactive: [1] -0.05 | [2] 0.035 | [3] -0.062 | [4] 0.053 | [5] -0.048

STK26 (UniProt Q9P289)
UniProt Q9P289, sequence (Q9P289 whole entry, looked up): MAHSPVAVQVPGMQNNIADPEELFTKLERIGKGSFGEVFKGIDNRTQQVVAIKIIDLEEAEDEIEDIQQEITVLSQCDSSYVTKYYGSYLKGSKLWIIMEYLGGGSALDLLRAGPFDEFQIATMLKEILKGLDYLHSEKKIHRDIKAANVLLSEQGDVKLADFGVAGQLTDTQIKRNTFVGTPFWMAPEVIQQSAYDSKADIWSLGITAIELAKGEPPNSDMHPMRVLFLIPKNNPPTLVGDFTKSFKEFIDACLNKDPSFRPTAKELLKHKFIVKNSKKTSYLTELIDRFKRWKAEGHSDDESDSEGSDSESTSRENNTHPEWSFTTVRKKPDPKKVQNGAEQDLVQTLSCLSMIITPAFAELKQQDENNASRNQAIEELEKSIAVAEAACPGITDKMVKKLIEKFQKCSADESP
inactive: [1] -0.015 | [2] -0.015 | [3] 0.008 | [4] -0.015 | [5] 0.02

SSNA1 (UniProt O43805)
UniProt O43805, sequence (O43805 whole entry, looked up): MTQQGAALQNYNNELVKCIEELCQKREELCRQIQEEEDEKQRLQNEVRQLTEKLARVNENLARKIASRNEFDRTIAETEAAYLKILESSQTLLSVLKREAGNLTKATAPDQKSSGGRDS
inactive: [1] 0.034 | [2] -0.038 | [3] 0.009 | [4] -0.129 | [5] -0.075

SMARCAD1 isoform 2 (UniProt Q9H4L7)
UniProt Q9H4L7, sequence (Q9H4L7 whole entry, looked up): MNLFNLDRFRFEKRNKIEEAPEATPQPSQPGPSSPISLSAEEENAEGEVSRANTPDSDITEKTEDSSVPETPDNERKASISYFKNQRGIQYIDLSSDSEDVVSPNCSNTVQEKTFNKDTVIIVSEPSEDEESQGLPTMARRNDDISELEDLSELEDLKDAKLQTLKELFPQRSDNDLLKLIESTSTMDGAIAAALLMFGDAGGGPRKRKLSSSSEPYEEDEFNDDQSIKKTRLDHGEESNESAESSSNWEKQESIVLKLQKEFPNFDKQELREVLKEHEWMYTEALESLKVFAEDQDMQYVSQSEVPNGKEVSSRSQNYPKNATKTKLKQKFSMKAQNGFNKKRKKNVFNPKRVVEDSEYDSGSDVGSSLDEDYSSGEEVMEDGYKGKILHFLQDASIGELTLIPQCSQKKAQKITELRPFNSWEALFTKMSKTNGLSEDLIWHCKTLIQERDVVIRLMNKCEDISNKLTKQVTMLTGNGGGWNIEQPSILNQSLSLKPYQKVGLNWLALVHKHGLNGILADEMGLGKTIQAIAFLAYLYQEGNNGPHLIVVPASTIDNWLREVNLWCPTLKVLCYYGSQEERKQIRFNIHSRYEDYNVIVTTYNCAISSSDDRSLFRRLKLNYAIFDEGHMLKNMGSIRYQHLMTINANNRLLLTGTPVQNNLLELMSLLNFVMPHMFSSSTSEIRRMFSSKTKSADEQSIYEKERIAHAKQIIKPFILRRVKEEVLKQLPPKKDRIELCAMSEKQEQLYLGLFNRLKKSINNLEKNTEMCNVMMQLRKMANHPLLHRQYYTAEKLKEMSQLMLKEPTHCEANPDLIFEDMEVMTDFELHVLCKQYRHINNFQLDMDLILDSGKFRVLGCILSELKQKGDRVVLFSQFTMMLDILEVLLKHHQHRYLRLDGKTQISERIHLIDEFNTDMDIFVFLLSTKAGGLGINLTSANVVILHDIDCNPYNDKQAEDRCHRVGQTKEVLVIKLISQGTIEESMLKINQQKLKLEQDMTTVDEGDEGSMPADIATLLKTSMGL
inactive: [1] -0.006 | [2] -0.036 | [3] 0.014 | [4] 0.014 | [5] 0.035

SRSF2 (UniProt Q01130)
UniProt Q01130, sequence (Q01130 whole entry, looked up): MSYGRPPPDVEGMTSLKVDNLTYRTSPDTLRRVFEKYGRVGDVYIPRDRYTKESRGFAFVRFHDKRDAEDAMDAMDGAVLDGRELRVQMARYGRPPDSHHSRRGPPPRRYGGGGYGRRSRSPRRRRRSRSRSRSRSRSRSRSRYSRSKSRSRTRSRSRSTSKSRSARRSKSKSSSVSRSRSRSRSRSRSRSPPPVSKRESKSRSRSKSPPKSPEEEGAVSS
inactive: [1] 0.023 | [2] -0.011 | [3] 0 | [4] -0.058 | [5] -0.129

SF3B6 (UniProt Q9Y3B4)
UniProt Q9Y3B4, sequence (Q9Y3B4 whole entry, looked up): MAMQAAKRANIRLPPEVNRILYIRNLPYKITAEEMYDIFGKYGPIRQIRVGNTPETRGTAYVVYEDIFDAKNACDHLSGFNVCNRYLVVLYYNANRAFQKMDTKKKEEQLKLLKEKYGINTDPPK
inactive: [1] 0.052 | [2] -0.032 | [3] -0.184 | [4] 0.014 | [5] 0

TARBP2 (UniProt Q15633)
UniProt Q15633, sequence (Q15633 whole entry, looked up): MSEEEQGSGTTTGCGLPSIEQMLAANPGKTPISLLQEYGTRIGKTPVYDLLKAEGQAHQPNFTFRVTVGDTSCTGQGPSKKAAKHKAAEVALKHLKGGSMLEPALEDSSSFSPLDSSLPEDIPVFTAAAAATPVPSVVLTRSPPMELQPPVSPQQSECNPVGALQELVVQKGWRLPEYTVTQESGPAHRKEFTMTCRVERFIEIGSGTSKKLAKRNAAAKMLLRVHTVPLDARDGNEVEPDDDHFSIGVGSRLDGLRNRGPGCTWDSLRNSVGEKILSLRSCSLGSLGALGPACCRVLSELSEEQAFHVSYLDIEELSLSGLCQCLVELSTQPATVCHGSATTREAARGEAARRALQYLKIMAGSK
inactive: [1] 0.001 | [2] -0.003 | [3] -0.003 | [4] -0.019 | [5] 0.051
